Consider 40 compounds from PubChem BioAssay (Tox21).

Molecules are shown by their SMILES. Results filed as inconclusive are left out. Entries that show only a call come without a potency. Activity calls are given as the source filed them. Calls come from the whole dose curve.
Potency is the fitted concentration of half-maximal effect.

Retinoic acid receptor RXR-alpha (Homo sapiens), sequence (P19793 whole entry, looked up): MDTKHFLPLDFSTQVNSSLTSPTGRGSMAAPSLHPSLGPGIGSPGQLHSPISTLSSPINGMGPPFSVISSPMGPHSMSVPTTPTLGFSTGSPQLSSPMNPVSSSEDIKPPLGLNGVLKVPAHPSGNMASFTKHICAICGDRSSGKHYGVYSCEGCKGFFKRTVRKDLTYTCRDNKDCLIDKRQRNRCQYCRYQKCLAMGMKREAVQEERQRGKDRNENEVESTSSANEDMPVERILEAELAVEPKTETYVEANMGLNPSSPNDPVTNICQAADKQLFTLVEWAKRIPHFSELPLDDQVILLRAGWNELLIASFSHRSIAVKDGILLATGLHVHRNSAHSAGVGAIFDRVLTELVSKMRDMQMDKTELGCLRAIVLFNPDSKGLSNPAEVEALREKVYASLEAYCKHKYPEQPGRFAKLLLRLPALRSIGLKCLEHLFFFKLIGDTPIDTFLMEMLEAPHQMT

The assay concerns the target Retinoic acid receptor RXR-alpha (Homo sapiens) (UniProt P19793). As to the kind of experiment: qHTS assay to identify small molecule agonists of the RXR signaling pathway (AID 1159527). Note: nearly all actives have a fitted effect of over 35% in size. Conditions: HEK293T RXRa-UAS-bla, beta-lactamase ratio, 16 h; series mostly up to 76.8 µM; activation: at the top concentration. The text has this: U.S. Tox21 Program National Center for Advancing Translational Sciences [NCATS] NIH Chemical Genomics Center [NCGC] U.S. Environmental Protection Agency [EPA] National Institutes of Environmental Health Sciences [NIEHS] National Toxicology Program [NTP] U.S. Food and Drug Administration [FDA] Tox21 Assay Overview: The Retinoid X receptor (RXR), a nuclear hormone receptor expressed in liver, spleen, placenta, epidermis, central nervous system. These receptors are able to form homo and heterodimers with other nuclear receptors and due to this heterodimerizing ability, RXR functions as master regulators producing diverse physiological effects. Three subtypes of RXR exist; alpha, beta and gamma. Retinoid X receptor alpha (RXR-alpha) has potential roles in metabolic signaling pathways, skin alopecia, dermal cysts, cardiac development, insulin sensitization etc. Therefore screening environmental chemicals on RXR-alpha signaling can be used for the studies focused on such therapeutic applications. For quantification of RXR-alpha ligands signaling, GeneBLAzer RXR alpha-UAS-bla HEK 293T (Life Technologies, Carlsbad, CA) cells containing a beta-lactamase reporter-gene under control of Retinoid X receptor-alpha response element were used to screen Tox21 10K library.
Tox21 Assay Protocol Summary: RXR-alpha HEK 293T cells were dispensed at 2,000 cells/6 uL of assay medium containing 2% charcoal-stripped FBS using a Multidrop Combi (ThermoFisher Scientific, Waltham, MA) dispenser. The assay was performed in black wall/clear-bottom 1536-well plates (Greiner Bio-One North America Inc. Monroe, NC). 9-cis retinoic acid was used as a positive control in the agonist mode screen. After the assay plates were incubated at 37 C and 5% CO2 for 5 hr, 23 nL of compounds dissolved in DMSO, positive controls or DMSO only were transferred to the assay plate by a Pintool station (Kalypsys, San Diego, CA). The assay plates were incubated at 37 C and 5% CO2 for 16 hr. One uL of LiveBLAzer B/G FRET substrate (Life Technologies) was added using a Flying Reagent Dispenser (Aurora Discovery, San Diego, CA) and the plates were incubated at room temperature for 2 hr. Fluorescence intensity (405 nm excitation, 460/530 nm emission) was measured using an Envision plate reader (PerkinElmer, Shelton, CT).
(In general: qHTS replaces the single test concentration by a dilution series.)
Regarding `O=Cc1ccccc1O`, the Potency entry is “inactive”. Still for that read-out and setting: for `Cc1cccc(C(=O)O)c1` the value was 27.5 µM (active); for `COc1ccc(OC)c(C(O)CNC(=O)CN)c1` (stereo not given), “inactive”. As for `C[C@]12CCC(=O)C=C1CC[C@@H]1[C@@H]2C(=O)C[C@@]2(C)[C@H]1CC[C@]2(O)C(=O)CO`, the “activation” value was -0.207% [at 35.3 µM] (inactive).

On to `c1ccc2c(c1)Oc1ccccc1S2`, for which the “activation” value is -7.15% (inactive). As to `CCCCC(CC)COCC1CO1` (stereo not given), the Potency result is “inactive”. Regarding `COc1ccc(C(=O)CC(=O)c2ccc(C(C)(C)C)cc2)cc1`, the Potency result was “inactive”.

With `c1ccc2cc(Nc3ccc(Nc4ccc5ccccc5c4)cc3)ccc2c1`, the “activation” value was -8.61% (inactive). Regarding `C/C=C/C(=O)O`, the Potency result is “inactive”. Still for that read-out and setting: for `CCC(C)c1ccccc1O` (stereo not given) the value was “inactive”. The same measure, in the same setting: the entry for `CCCCOCCOCCO` is “inactive”.

With `Cc1ncc[nH]1`, the Potency entry was “inactive”.

On to `C[Si](C)(C)O[Si](C)(C)C`, for which the Potency result is “inactive”. For the compound `O=[N+]([O-])c1ccc2c(c1)Cc1ccccc1-2`, the Potency result was “inactive”. As for `CCCCC/C=C/C=C/C=O`, the “activation” value was -15.9% (inactive). As for `Oc1ccc(O)cc1`, the “activation” value is -8.85% [at 35.3 µM] (inactive).

As to `CN1C(C(=O)Nc2ccccn2)=C(O)c2ccccc2S1(=O)=O`, the “activation” value is 4.17% (inactive).

With `Cc1ccc2c(n1)Oc1ccc(C(C)C(=O)OCC(=O)N(C)C)cc1C2` (stereo not given), the Potency result was “inactive”. For `C=C(C)C1CC=C(C)CC1` (stereo not given), the “activation” value is 7.02% (inactive). As for `COC(=O)c1ccccc1`, the Potency result is “inactive”. With `Cn1cnc([N+](=O)[O-])c1Sc1ncnc2nc[nH]c12`, the “activation” value was -16.6% [at 35.3 µM] (inactive). Turning to `CCCCC(CC)COP(=O)(OCC(CC)CCCC)OCC(CC)CCCC` (stereo not given), the Potency entry is “inactive”. For the compound `NC=O`, the “activation” value is 7.93% (inactive). Still for that read-out and setting: the figure for `Brc1cc(Oc2cc(Br)c(Br)c(Br)c2Br)c(Br)c(Br)c1Br` is 7.54% [at 35.3 µM] (inactive); for `Nc1ccc(S(=O)(=O)Nc2cnc3ccccc3n2)cc1` it is 0.742% [at 35.3 µM] (inactive). With `O=C=Nc1ccc(Cc2ccc(N=C=O)cc2)cc1`, the Potency entry was “inactive”. With `CCCCCCCCCC(=O)OC`, the “activation” value was -5.93% (inactive). With `CC(C(=O)O)c1cccc(C(=O)c2ccccc2)c1` (stereo not given), the “activation” value was 0.298% [at 35.3 µM] (inactive). Turning to `CCCC(=O)O`, the Potency result is “inactive”.

With `CC(C)OB(OC(C)C)OC(C)C`, the Potency result is “inactive”. For `CC(CCC(=O)O)(c1ccc(O)cc1)c1ccc(O)cc1`, the “activation” value is 4.34% (inactive). In the case of `CN(C)c1nc(N(C)C)nc(N(C)C)n1`, the Potency entry was “inactive”. Consider `CC1=CC2C3CC(C=C3C)C2C1` (stereo not given), for which the “activation” value is 3.97% (inactive).

Turning to `O=C(OCc1ccccc1)c1ccccc1O`, the “activation” value was -10.5% (inactive). With `OC[C@H]1O[C@@H]2O[C@H]3[C@H](O)[C@@H](O)[C@@H](O[C@H]4[C@H](O)[C@@H](O)[C@@H](O[C@H]5[C@H](O)[C@@H](O)[C@@H](O[C@H]6[C@H](O)[C@@H](O)[C@@H](O[C@H]7[C@H](O)[C@@H](O)[C@@H](O[C@H]8[C@H](O)[C@@H](O)[C@@H](O[C@H]1[C@H](O)[C@H]2O)O[C@@H]8CO)O[C@@H]7CO)O[C@@H]6CO)O[C@@H]5CO)O[C@@H]4CO)O[C@@H]3CO`, the “activation” value was 7.88% [at 35.3 µM] (inactive). Take `CCCCNS(=O)(=O)c1ccccc1`: the Potency entry is “inactive”.

On to `CCCCC(CC)COC(=O)c1ccc(N(C)C)cc1` (stereo not given), for which the “activation” value is -18.1% (inactive). On the same count and under the same terms, the figure for `c1ccc(Nc2ccccc2)cc1` is -10.4% (inactive).

Consider `Nc1ccc(Cl)cc1Cl`, for which the Potency result is “inactive”. For the compound `O=P(O)(O)O`, the Potency entry is “inactive”.
